# Assay results published in PubChem BioAssay (Tox21).
# Several values for one entry are separate records, joined by “and”; a condition that tells them apart may be missing. Identical values can stand only once. Inconclusive results are not listed. Where a call stands in place of a potency, no number is given. Some compounds were tested as several samples or in several runs, with calls that do not always agree. Activity calls are given as the source filed them. Calls come from the whole dose curve.
# Molecular target: D(2) dopamine receptor (Homo sapiens) (UniProt P14416)
# Sequence (P14416 whole entry, looked up): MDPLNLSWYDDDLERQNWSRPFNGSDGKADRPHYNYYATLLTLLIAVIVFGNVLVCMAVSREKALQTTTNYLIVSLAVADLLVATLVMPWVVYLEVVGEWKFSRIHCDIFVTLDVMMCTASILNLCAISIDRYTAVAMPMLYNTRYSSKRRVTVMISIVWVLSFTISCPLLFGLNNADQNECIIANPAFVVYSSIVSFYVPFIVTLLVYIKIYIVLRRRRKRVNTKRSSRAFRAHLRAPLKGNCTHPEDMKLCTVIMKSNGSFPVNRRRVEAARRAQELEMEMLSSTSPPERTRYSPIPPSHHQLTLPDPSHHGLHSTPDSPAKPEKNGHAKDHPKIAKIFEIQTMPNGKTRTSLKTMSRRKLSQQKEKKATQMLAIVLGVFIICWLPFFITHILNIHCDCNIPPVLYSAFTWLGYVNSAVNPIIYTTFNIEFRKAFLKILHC
# Assay: Dopamine D2 receptor (DRD2) small molecule agonists, cell-based qHTS assay (AID 1963594); note: nearly all actives have a fitted effect of over 35% in size
# Details: HEK293-DRD2 cAMP HTRF, agonist mode, 30 min; series mostly up to 92.4 µM
# Source text: National Center for Advancing Translational Sciences [NCATS]
# Division of Preclinical Innovation [DPI]
# U.S. Environmental Protection Agency [EPA]
# National Institutes of Environmental Health Sciences [NIEHS]
# National Toxicology Program [NTP]
# U.S. Food and Drug Administration [FDA]
# DRD2 is the D2 subtype of the dopamine receptor, which is coupled to Gi subtype of G protein-coupled receptor. This G protein-coupled receptor inhibits adenylyl cyclase activity. The DRD2-HEK293 cell line stably expressing D2 dopamine receptor can be used for screening agonists and antagonists of interactions between D2 and its ligands. The Hek293-DRD2 cAMP assay is based on HTRF technology. It measures changes of cAMP accumulation in response to Gi coupled GPCR activation or inhibition.
# Tox21 Assay Protocol Summary:
# DRD2-Hek293 cells were dispensed at 600 cells/3uL/well in 1536-well white plates using a Multidrop Dispenser. After the assay plates were incubated at a 37 C/5% CO2 incubator for 24 h, 1 uL of Ro20-1724 at final concentration of 0.1 mM was transferred to the assay plate by a Flying Reagent Dispenser. Following Ro20-1724 addition, 23 nL of compound dissolved in DMSO, positive controls or DMSO only was added to the assay plates via Wako pintool station. The assay plates were incubated at room temperature for 10 min. Next, 1 uL of NKH477 at 200nM was added into the plates. After the assay plates were incubated at room temperature for an additional 30 min, 2.5 ul/well of cAMP-d2 and 2.5 ul/well of anti-cAMP-cryptate were added respectively into the assay plates using a Flying Reagent Dispenser. The plates were incubated at room temperature for 1 h. The fluorescence intensity in the plates was measured at 340 nm excitation and 665 & 620 nm emission by an Envision plate reader.
# Potency is the fitted concentration of half-maximal effect.
SMILES,Potency,activation
CCC(=O)c1ccc2c(c1)N(CCCN(C)C)c1ccccc1S2,inactive,
CC(CN(CCN(CC(C)OCCO)CC(C)OCCO)CC(C)OCCO)OCCO (stereo not given),inactive,
CC(C)(C)c1ccc(C(O)CCCN2CCC(C(O)(c3ccccc3)c3ccccc3)CC2)cc1 (stereo not given),inactive,
c1csc(SSc2cccs2)c1,inactive,
CCCCOCCOCCOCc1cc2c(cc1CCC)OCO2,inactive,
CN1CCC(OC(c2ccccc2)c2ccccc2)CC1,inactive,
CCc1ccccc1,inactive,
COC(=O)CC(C)CCC=C(C)C (stereo not given),inactive,
CCOC(=O)CC(=O)c1ccccc1,inactive,
CCOc1ccc2[nH]cc(C(=O)NCc3ccccc3)c(=O)c2n1,inactive,
O=C1CN(/N=C/c2ccc([N+](=O)[O-])o2)C(=O)N1,inactive and 68.6 µM (active),
CCC(=O)Oc1ccc(/C(CC)=C(\CC)c2ccc(OC(=O)CC)cc2)cc1,inactive,
COc1ccc2cc(CCC(C)=O)ccc2c1,inactive,
COc1cc(C(C)(C)C)c(O)c(C(C)(C)C)c1,inactive,
CCOC(=O)c1nc(C(Cl)(Cl)Cl)n(-c2ccc(Cl)cc2Cl)n1,inactive,
C/C=C/C=C/C=O,inactive,
CN1CC(=O)N2[C@H](c3ccc4c(c3)OCO4)c3[nH]c4ccccc4c3C[C@@H]2C1=O,inactive,
O=C(Cl)c1ccc(F)c(Cl)c1,inactive,
CC1(COc2ccc(CC3SC(=O)NC3=O)cc2)CCCCC1 (stereo not given),12.8 µM (active),
O=C(Oc1cccc2cccnc12)c1ccccc1,inactive,

SMILES,Potency,activation
C=C/C=C/C=C/CCCCC,,-0.0392% [at 19 µM] (inactive)
CCCCC(CC)COC(=O)COc1cc(Cl)c(Cl)cc1Cl (stereo not given),inactive,
O=C(/C=C/c1ccc(O)c(O)c1)O[C@@H]1C[C@@](OC(=O)/C=C/c2ccc(O)c(O)c2)(C(=O)O)C[C@@H](O)[C@@H]1O,inactive,
C=Cc1ccc(O)c(OC)c1,inactive,
CCc1ccc2c(c1)C(=O)c1ccccc1C2=O,inactive,
CCCCCCCCOC(=O)c1ccc(O)cc1,inactive,
O=C1CCCc2c1cc1ccc3cccc4ccc2c1c34,inactive,
O=C(O)c1c2ccccc2cc2ccccc12,inactive,
CC(CO)(CO)[N+](=O)[O-],inactive,
Cn1ccc2cc3c(cc21)CCN3C(=O)Nc1cccnc1,,16.6% [at 19 µM] (inactive)
O=C(c1ccccc1)c1ccc(O)cc1O,inactive,
Cc1ncc(COP(=O)(O)O)c(C=O)c1O,inactive,
O=C1c2ccccc2-c2ccccc21,inactive,
CSc1ccc(C=O)cc1,inactive,
O=C(O)[C@H](O)c1ccccc1,inactive,
COc1cccc(N(C)C(=S)Oc2ccc3c(c2)CCCC3)n1,inactive,
CCS(=O)(=O)c1ccc(OC)c(C(=O)OC)c1,inactive,
CCN1CCOCC1,inactive,
CC(C)c1cccc(C(C)C)c1NC(=O)NS(=O)(=O)c1cc(C(C)(C)O)co1,inactive,
NC(=O)c1c(Cl)cccc1Cl,inactive,
